From PubChem BioAssay
TSG101-PTAP inh – blocks PTAP/TSG101 interaction to inhibit HIV-1 budding; Fluorescence polarization, FITC-PTAP peptide / Tsg101 binding; 340,000 tested, under 10 active; AID 493005; Q99816; Potency, µM (highest dose often 115 µM), for the others: at the highest dose activity change, negative = inhibition, usual class: inhibitors; active = well fitted inhibition curve with a large enough effect in the main read-out, with a control signal flat, not every such curve was filed as active; inconclusive = small, poorly fitted or top-dose-only effect, or effect the other way, or a change in a side signal; inactive = no such curve, though single readings can be large or run the other way; also: potency is read from the fitted curve at half-maximal effect; % of control where 0% means no effect
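Tsg101 binding domain (10 uM final) was mixed with compound and a FITC-labeled PTAP peptide (50 nM final) in HEPES pH 7.5 buffer with NaCl, Tween 20, EDTA and TCEP; fluorescence polarization was read after 20 min at r.t.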
TSHR antagonist – human thyrotropin receptor antagonism; P16473; TSHR-expressing cells, TSH-stimulated cAMP HTRF, 2 h; active compounds read low; activity change, negative = inhibition, % at 11.5 µM; 0.2% of 330,000 active; AID 504810;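 active = activity change below a set negative limit, meaning inhibition stronger than a set level, cut at about -70% in these data; inconclusive = activity change between two set negative limits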; also: % is scaled to controls: 0 for no effect and ±100 for the full control effect
Target sequence (P16473 whole entry, looked up): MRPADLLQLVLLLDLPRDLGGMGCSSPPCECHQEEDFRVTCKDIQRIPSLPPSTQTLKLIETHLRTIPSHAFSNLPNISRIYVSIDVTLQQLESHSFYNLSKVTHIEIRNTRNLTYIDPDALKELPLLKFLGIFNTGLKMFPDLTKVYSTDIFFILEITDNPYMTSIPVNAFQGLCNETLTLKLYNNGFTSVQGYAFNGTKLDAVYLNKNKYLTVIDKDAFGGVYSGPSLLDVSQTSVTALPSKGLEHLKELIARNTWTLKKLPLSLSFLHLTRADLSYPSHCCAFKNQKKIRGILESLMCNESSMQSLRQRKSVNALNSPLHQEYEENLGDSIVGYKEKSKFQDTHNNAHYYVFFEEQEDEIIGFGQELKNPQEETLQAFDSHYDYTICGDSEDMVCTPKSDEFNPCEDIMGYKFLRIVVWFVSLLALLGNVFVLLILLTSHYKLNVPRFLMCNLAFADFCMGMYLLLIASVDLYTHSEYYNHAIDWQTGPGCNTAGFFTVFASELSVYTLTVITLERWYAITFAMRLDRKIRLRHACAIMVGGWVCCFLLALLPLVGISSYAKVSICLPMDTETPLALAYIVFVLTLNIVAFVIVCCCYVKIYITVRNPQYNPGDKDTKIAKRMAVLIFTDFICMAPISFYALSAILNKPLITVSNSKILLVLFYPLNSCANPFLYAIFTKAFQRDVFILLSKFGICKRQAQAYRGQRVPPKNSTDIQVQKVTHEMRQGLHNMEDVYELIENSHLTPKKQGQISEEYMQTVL
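TSHR-expressing cells were treated with compounds, then stimulated with TSH at EC80 (4nM final) for 2 hours at 37 deg C. Cellular cAMP was measured by HTRF competition between lysate cAMP and cAMP-d2 for a cryptate-labelled anti-cAMP antibody.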
VDR inhibitor – blocks the human vitamin D receptor | Potency, µM, inactives show max response, negative = inhibition, actives largely listed as inhibitors | P11473 | VDR-SRC2-3 peptide fluorescence polarization, 2 h | 0.93% of 400,000 active; also: potency is read from the fitted curve at half-maximal effect; % is scaled to controls: 0 for no effect and ±100 for the full control effect
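Fluorescence polarization assay of small-molecule disruption of VDR binding to coregulator peptide SRC2-3. Compounds and controls pin-transferred, then read after 2 h incubation at ambient room temperature.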
PLK1 PBD inh – blocks phosphopeptide binding to human PLK1 polo-box domain; Plk1 PBD binding of FITC phosphopeptide, fluorescence polarization; 2.8% of 360,000 active; AID 720504; P53350; Potency, µM, without a hit: max response, negative = inhibition, hits mostly inhibitors; also: potency is read from the fitted curve at half-maximal effect; series mostly up to about 57 µM; % is scaled to controls: 0 for no effect and ±100 for the full control effect; nearly all actives have a fitted effect of over 65% in size
uPA generation – blocks generation of uPA at the cell surface; Potency, µM (highest dose often 38.3 µM), for the others: at the top dose activity change, negative = inhibition, most hits filed as inhibitors; cell surface uPA generation assay, qHTS; 0.31% of 330,000 active; active = well fitted inhibition curve with a large enough effect; inconclusive = small, poorly fitted or top-dose-only effect; inactive = no such curve, though single readings can be large or run the other way; tested in mouse RAW 264.7 cells; also: potency is read from the fitted curve at half-maximal effect; % is scaled to controls: 0 for no effect and ±100 for the full control effect; nearly all actives have a fitted effect of over 55% in size
Numbers without * were called inactive; ? = inconclusive; · = not tested or not shown. This is a sample that favours compounds with a hit; in the whole collection about 3.1% have one here. Unless noted, calls follow the shape of the dose curve; as a rule, active = well fitted curve in the direction sought with a large enough effect; inconclusive = small, poorly fitted or top-dose-only effect, or another doubt; inactive = no such curve, though single readings can be large; an effect the other way counts as inactive or inconclusive.

SMILES	TSG101-PTAP inh	TSHR antagonist	VDR inhibitor	PLK1 PBD inh	uPA generation
Cc1cc(-c2ccc(S(=O)(=O)Nc3ccc(Cl)cc3C)cc2)on1	·	·	0%	·	·
Cn1ncc(=S)[nH]c1=S	-4%	·	6%	-22%	1%
Cc1ccc(Nc2nc(-c3cccs3)cs2)nc1	0%	-16	-22%	-28%	?
Cc1ccccc1Cn1c(O)c(N=NC(=S)Nc2ccccc2F)c2ccccc21	-5%	2	14%	0%	?
CCC(CC)C(=O)N1CCc2cc(OC)c(OC)cc2C1COc1ccc(C(=O)OC)cc1 (centres undefined)	·	·	-4%	·	·
Cc1csc(SC(C)C(=O)Nc2ccc(Cl)cn2)n1 (centres undefined)	-2%	-1	-3%	27µM*	4%
Cc1c(C(=O)N2CCOCC2)c(S(=O)(=O)Nc2ccc(Br)cc2F)c(C)n1C	-4%	-12	?	27µM*	-1%
CCc1c(C)sc(NC(=O)c2cc(-c3ccc(O)cc3)on2)c1C#N	-2%	-6	?	19µM*	?
Cc1ccc(-n2nc(C)c(Sc3ccccc3[N+](=O)[O-])c2N)cc1	2%	10	?	2.4µM*	1%
Cc1cccc(OCCOc2ccccc2C=C(C#N)C#N)c1	0%	-14	50µM*	-6%	-10%
Cn1cnnc1SCC(=O)Nc1sc2c(c1C(N)=O)CCC2	-7%	-11	-9%	27µM*	4%
C=CCN(CC=C)C(=S)NC(=O)/C=C/c1ccccc1	-5%	5	20µM*	15µM*	-2%
CC(C)c1ccc(Nc2ncnc3onc(-c4ccc(F)cc4)c23)cc1	·	·	1%	·	·
COc1cc(NC(=O)N2CCc3nc(NCc4cccc(Oc5ccccc5)c4)ncc3C2)cc(OC)c1OC	·	·	·	5%	·
Cc1sc(NC(=O)c2cc(-c3ccccc3)nc3ccccc23)c(C(N)=O)c1C	-1%	5	-15%	-2%	-1%
O=C(NS(=O)(=O)c1ccccc1)c1ccccc1O	-8%	24	-4%	24µM*	-6%
CCOC(=O)c1ccc(N2CCN(c3cccc(Cl)c3)CC2)c(NC(=O)Nc2ccc(Cl)cc2)c1	·	·	19%	·	·
COc1ccc(O)cc1	-7%	-4	2%	-1%	6.3µM*
O=C(Nc1ccc(N2CCOCC2)c(F)c1)c1cccs1	-1%	15	6%	-1%	-17%
CC(C)CN(C(=O)COC(=O)CSc1ccc([N+](=O)[O-])cc1)C1CCS(=O)(=O)C1 (centres undefined)	2%	-10	?	19µM*	0%
CCOC(=O)C1CCN(S(=O)(=O)c2ccc3c(c2)CCN3C(C)=O)CC1	-1%	-10	-10%	-3%	6%
COC(=O)N1C(=O)[C@@](c2ccccc2)(C2CCCC2)N1C(=O)OC	-7%	20	-25%	?	7.1µM*
FC(F)(F)c1ccc2c(c1)N1CCCC1CN2 (centres undefined)	2%	-10	14%	27µM*	0%
COc1ccc(CNC(=O)CCn2c(=O)c3cccn3c3ccc(F)cc32)cc1	-4%	2	?	27µM*	4%
NC(=O)C1CCN(C2=C(Cl)C(=O)c3ccccc3C2=O)CC1	-7%	44	?	27µM*	-13%
SMILES	TSG101-PTAP inh	TSHR antagonist	VDR inhibitor	PLK1 PBD inh	uPA generation
C=C1CC(Cn2cc(Br)c(=O)[nH]c2=O)(c2ccc(-c3ccccc3)cc2)OC1=O (centres undefined)	-1%	·	?	24µM*	-8%
NN/C(=C\[N+](=O)[O-])Nc1ccccc1	-1%	-4	-12%	0%	3%
Cc1ccccc1-c1cc(C(=O)Nc2sc(C(=O)OC(C)C)c(C)c2C#N)c2ccccc2n1	-2%	-49	?	11µM*	-11%
CCOC(=O)Cn1c(=O)oc2ccc(C)cc21	-5%	-11	9%	-6%	-1%
Cc1ccc(-c2onc(C)c2C)cc1S(=O)(=O)N1CCN(c2ccccc2F)CC1	·	·	-4%	·	·
Cc1noc(C)c1-c1ccc2ncnc(N3CCOCC3)c2c1	·	·	50µM*	·	·
O=C(Nc1ccc(C(=O)OCc2cc(=O)n3c4c(sc3n2)CCCC4)cc1)c1ccccc1	·	·	4%	·	·
O=[N+]([O-])c1ccc(NC(=S)N2CCN(c3ccc(F)cc3)CC2)cc1	1%	-24	-10%	-14%	-5%
CC(=O)NCc1ccc(S(=O)(=O)N2CCN(c3ccccn3)CC2)cc1	-3%	-12	-6%	-14%	1%
Cc1nc(N2CCOCC2)c2c(C(=O)N3CCN(c4cccc(C)c4C)CC3)c(C)oc2n1	·	·	14%	·	·
COC(=O)CSc1nc2c(c(-c3ccco3)c1C#N)CCCC2	-3%	?	-12%	27µM*	2%
Cc1[nH][nH]c(=O)c1C(c1ccc(-c2ccc(F)cc2)o1)c1c(C)[nH][nH]c1=O	1%	0	32µM*	24µM*	-1%
Cc1cccc(N2CCN(C(=O)C3CCC(=O)N(C4CC4)C3)CC2)c1C (centres undefined)	-8%	-6	?	7.5µM*	-15%
CCn1c(N)c(C(=O)N2CCOCC2)sc1=S	-1%	-6	-12%	15µM*	13%
N#C/C(=C\c1c(Oc2ccc(Cl)cc2)nc2ccccn2c1=O)C(=O)NC1CCS(=O)(=O)C1 (centres undefined)	-3%	11	50µM*	-11%	-12%
O=C(c1cnccn1)N1CCC2(CCCN(c3ncccn3)C2)CC1	·	·	-12%	·	·
O=C(NCCCn1ccnc1)/C(=C\c1ccc(Br)cc1)NC(=O)c1ccccc1	-2%	4	?	11µM*	-5%
CCOC(=O)/C(C#N)=C\c1cc(OC)c(OC)cc1[N+](=O)[O-]	-9%	2	20µM*	7.5µM*	-1%
CCCCSCCCNC(=O)c1cn(C)c2ccc(S(=O)(=O)N3CCCCCC3)cc2c1=O	·	·	-10%	·	·
O=C(NCCO)c1ccc2c3n(nc2c1)-c1ccccc1CO3	-3%	7	-12%	-2%	2.8µM*
Cc1ccc(-c2nnc3ccccc3c2C(=O)Nc2ccccc2F)cc1	·	·	3%	·	·
CCc1nc2sc3c(=O)[nH]cnc3c2c2c1CSC(C)(C)C2	-2%	-9	-24%	27µM*	-5%
O=C(c1ccc(S(=O)(=O)Cc2ccccc2F)c([N+](=O)[O-])c1)N1CCCC1	-9%	-6	-9%	24µM*	-11%
C=C1C2=CC(=O)OC(c3ccoc3)[C@]2(C)CCC1[C@]1(C)C=CC(=O)C(C)(C)C1CC(=O)OC (some centres undefined)	·	·	40µM*	·	·
O=C1ON=C(c2cccc([N+](=O)[O-])c2)/C1=C/c1ccc(O)cc1	0%	6	?	1.5µM*	1%
CCOc1ccc(-c2c(=O)n(OCC)c3ccccc3[n+]2[O-])cc1	-2%	-4	-2%	?	-4%
O=S(=O)(c1ccc(F)cc1)N1CCN(S(=O)(=O)c2cc(F)ccc2F)CC1	0%	1	?	21µM*	0%
CN(C)c1ccc(NC(=S)c2ccccn2)cc1	-8%	8	-24%	13µM*	-8%
Cc1ccc(/C=C/C(=O)N2CCN(c3ccc(F)cc3)CC2)o1	-3%	-12	-11%	-7%	-1%
CC(C)(C)c1ccc(C(=O)NCCC(=O)NCc2cccs2)cc1	-7%	13	-21%	27µM*	-7%
